MEKK2mut PB1 HTS – signal of MEK5 binding to mutant human MEKK2 PB1 domain; AID 1530; bead flow cytometry, Alexa488-MEK5 binding to MEKK2 mutant; percent response, % at 10 µM; hit rate 0.35% among 290,000; in the data active = percent response above about 24%, passing the limit was not always enough
Arbovirus anti – arbovirus infection inhibition | arbovirus infection cell-based antiviral screen | inhibition, % at 10 µM | hit rate 0.37% among 200,000; in the data active = inhibition above about 30%
MEKK3 PB1 HTS – raises or lowers MEK5 binding to the human MEKK3 PB1 domain. Q99759. bead-based flow cytometry, Alexa488-MEK5 binding to MEKK3; actives lie on both sides; 0 = blocked by unlabeled MEK5, 100 = vehicle. binding response (% of control), % at 10 µM. hit rate 1.4% among 290,000. AID 1529;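 active = binding response more than 3 SD above or below the average of its plate-row segment, actives on both sides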;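 note: Alexa488 bead fluorescence after subtracting the streptavidin-only scavenger bead signal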
Target sequence (Q99759 whole entry, looked up, the tested form may be a part): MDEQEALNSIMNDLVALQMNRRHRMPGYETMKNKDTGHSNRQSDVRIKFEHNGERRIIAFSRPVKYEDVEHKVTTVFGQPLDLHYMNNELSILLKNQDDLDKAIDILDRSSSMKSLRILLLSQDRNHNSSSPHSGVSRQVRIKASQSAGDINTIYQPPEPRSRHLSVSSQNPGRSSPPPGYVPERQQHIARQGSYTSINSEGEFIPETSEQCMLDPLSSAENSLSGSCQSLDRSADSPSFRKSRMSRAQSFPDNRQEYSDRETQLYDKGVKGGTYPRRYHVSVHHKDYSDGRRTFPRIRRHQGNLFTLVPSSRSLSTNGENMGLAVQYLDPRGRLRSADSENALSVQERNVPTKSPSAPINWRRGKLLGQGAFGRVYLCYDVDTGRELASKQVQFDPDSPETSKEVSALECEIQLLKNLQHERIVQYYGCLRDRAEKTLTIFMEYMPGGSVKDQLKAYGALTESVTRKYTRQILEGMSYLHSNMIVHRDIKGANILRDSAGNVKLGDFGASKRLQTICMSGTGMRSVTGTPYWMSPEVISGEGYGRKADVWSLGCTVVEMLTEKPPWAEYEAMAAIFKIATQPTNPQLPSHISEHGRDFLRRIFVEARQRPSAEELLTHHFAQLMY
Pf gamet viab – P. falciparum stage V gametocyte viability inhibition | P. falciparum stage V gametocytes, ATP luminescence, 24 h | inhibition, % at 10.9 µM | hit rate 0.065% among 150,000 | AID 743093;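 active = inhibition above the mean plus 3 SD of compounds within the control limits, set per campaign, cut at about 38% in these data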
MEKK2wt PB1 HTS – raises or lowers MEK5 binding to wildtype human MEKK2 PB1 domain | Q9Y2U5 | bead flow cytometry, Alexa488-MEK5 binding to MEKK2 WT; actives lie on both sides | binding response (% of control), % at 10 µM | hit rate 1.1% among 290,000; in the data active = binding response below about 67% or above about 130%
MEKK2wt confirm – raises or lowers MEK5 binding to wildtype human MEKK2, retest | hit rate 2.4% among 5,900 | AID 1892 | bead flow cytometry, Alexa488-MEK5 binding to MEKK2 WT; actives lie on both sides | shares compounds with MEKK3 PB1 HTS | binding response (% of control), % at 10 µM; in the data active = binding response below about 16% or above about 210%; inactive = in between
MEKK2mut confirm – signal of MEK5 binding to mutant human MEKK2, retest | bead flow cytometry, Alexa488-MEK5 binding to MEKK2 mutant | hit rate 2% among 5,900 | AID 1893 | percent response, % at 10 µM | shares compounds with MEKK3 PB1 HTS; in the data active = percent response mostly above about 71%, no sharp cut-off; inactive = mostly below about 38%;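 note: higher means compound restores mutant binding toward wildtype level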
MEKK3-MEK5 inh – confirmation of inhibitors of MEK5 binding to human MEKK3 | binding response (% of control), % at 10 µM | bead flow cytometry, Alexa488-MEK5 binding to MEKK3; stronger effect = lower value | hit rate 1.8% among 5,900 | shares compounds with MEKK3 PB1 HTS | AID 1894;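 active = binding response below 72% of control, or above a set upper limit, though filed actives all read lower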
Hits are given with their value; . = inactive; / = no result given; [ ] = dose if it differs, or a comment. Rows were chosen to be rich in hits. Some 2.4% of all compounds tested hit in one or more screens of this group.

SMILES	MEKK2mut PB1 HTS	Arbovirus anti	MEKK3 PB1 HTS	Pf gamet viab	MEKK2wt PB1 HTS	MEKK2wt confirm	MEKK2mut confirm	MEKK3-MEK5 inh
CC1Cc2ccccc2N1C(=O)CNCCCN(C)C (centres undefined)	/	.	/	/	/	/	/	/
CCc1ccc(N=CC23c4ccccc4C(c4ccccc42)C2C(=O)N(c4ccc(OC)cc4)C(=O)C23)cc1 (centres undefined)	.	.	81.0[inhibitor]	/	.	.	.	.
COc1ccc(CN(CC2CCC(C(=O)O)CC2)C(=S)Nc2cc(C)ccc2C)cc1 (centres undefined)	.	.	.	.	.	/	/	/
CC1CCCC(NC(=O)Cc2ccc(Br)cc2)C1C (centres undefined)	.	.	131	.	.	.	.	.
CC(C)COc1ccc(CN=C(N)N=C(N)N)cc1Cl	.	.	.	.	139	.	.	.
Cc1oc(-c2cccc(Cl)c2)nc1CN1CCC(C(=O)N2CCN(c3ccccc3F)CC2)CC1	.	.	.	/	140	.	.	.
OC(CNCCC(c1ccccc1)c1ccccc1)COc1ccccc1 (centres undefined)	142	.	.	.	313	.	.	.
Cc1[nH]c2ccccc2c1/C=C(\C#N)C(=O)NCc1ccccc1	134	.	.	.	15	.	.	.
CS(=O)(=O)N(CC(=O)N1CCc2ccccc2C1)c1ccccc1Br	.	/	.	/	.	/	/	/
CCn1c(CNC(=O)C2CCCCC2)cc2cc(C)ccc21	.	/	.	.	.	/	/	/
CCN(CC)C(=O)c1cc(C(C)(C)C)c(O)c(C(C)(C)C)c1	.	.	128	/	.	.	.	.
CCOC(=O)c1ccc(N/C=C\C(=O)c2cccc(OC)c2)cc1	.	.	201	.	.	.	.	.
CCc1ccc(CNc2ccc3c(c2)ncn3C(C)(C)C)cc1	.	/	.	/	.	/	/	/
COC(=O)[C@@H](NCc1cccc(CN[C@H](C(=O)OC)c2ccccc2)c1)c1ccccc1	.	/	.	/	163	.	.	.
C=CCNC(=O)CSc1nnc(-c2ccc(S(=O)(=O)N3CCCC3)cc2)n1C	.	/	.	/	.	/	/	/
Cc1cc(C)n(-c2nc(NCCCN(C)C)c3c4c(sc3n2)CCCC4)n1	.	/	.	.	.	/	/	/
Cc1cc(C)c2sc(N(CCCN(C)C)C(=O)CN3C(=O)c4ccccc4C3=O)nc2c1	82	.	70[inhibitor]	.	321	.	.	.
Cc1cccc(-n2c(C)c(-c3ccccc3)[nH]c2=S)c1	.	/	.	.	.	/	/	/
CC1(C)CC(=O)c2cnc(NC3CC3)nc2C1	.	.	129	.	.	.	.	.
CCCCNCC1C(Oc2ccc(Cl)cc2)C(=O)N1c1ccccc1C (centres undefined)	.	.	.	.	.	/	/	/
COc1ccc(/C=N/N=C2\SCC(=O)N2c2c(C)n(C)n(-c3ccccc3)c2=O)cc1OC	.	.	146	.	.	.	.	.
Cc1ccc(S(=O)(=O)Oc2ccccc2/C=N/NC(N)=S)cc1	.	.	.	/	.	/	/	/
CN(C)C(=O)c1ccc(NC(=O)c2sccc2-c2ccccc2)cc1	.	/	.	/	.	/	/	/
OC(CNCc1ccco1)Cn1c2ccc(Br)cc2c2cc(Br)ccc21 (centres undefined)	47	.	.	/	216	.	.	.
C[C@@H]1CN([C@@H](C)CO)C(=O)c2cccc(NC(=O)C3CCCCC3)c2O[C@@H]1CN(C)C(=O)NC1CCCCC1	/	/	/	.	/	/	/	/
SMILES	MEKK2mut PB1 HTS	Arbovirus anti	MEKK3 PB1 HTS	Pf gamet viab	MEKK2wt PB1 HTS	MEKK2wt confirm	MEKK2mut confirm	MEKK3-MEK5 inh
Cc1ccc(NC(=O)C[n+]2cc(-c3ccccc3)n3c2CCC3)cc1	.	/	.	.	.	/	/	/
O=C(CCl)Nc1ccc(N2CCCCCC2)cc1	.	.	.	.	.	/	/	/
O=C(CN1CCOCC1)Nc1ccccc1Sc1ccc(Cl)cc1	.	.	129	.	.	.	.	.
Cc1ccc(-c2c[n+](CC(=O)Nc3ccccc3C)c3n2CCC3)cc1	.	/	.	.	.	/	/	/
NC(=O)N/N=C/c1coc2ccc(O)cc2c1=O	.	/	45[inhibitor]	.	.	.	.	.
c1ccc(N2CCN(c3nc(NCc4ccco4)c4ccccc4n3)CC2)cc1	.	.	.	.	145	.	.	.
CCN(CC)CC(=O)Nc1ccc2c(c1)Nc1ccccc1CC2	.	.	.	.	135.0	.	.	.
O=C(Cc1csc(Nc2nc(=S)[nH]c3ccccc23)n1)NCCCN1CCN(c2ccccc2F)CC1	.	.	.	.	147	.	.	.
COc1ccc(C(=O)N2CCN(C(=O)Cc3ccccc3)CC2)cc1	.	.	.	.	.	/	/	/
Cc1nc([N+](=O)[O-])c(Br)n1CC(=O)c1ccc(Br)cc1	.	.	133	.	.	.	.	.
CCCOc1ccc(C2=NNC(c3cccs3)=Nc3ccc(OC)cc32)cc1	.	.	141	.	.	.	.	.
Cc1[nH]n(-c2ccc([N+](=O)[O-])cc2)c(=O)c1C=NCCc1c(C)[nH]c2ccccc12	.	.	133	.	.	.	.	.
Cc1ccc(Cn2c(=N)n(CC(=O)c3ccc([N+](=O)[O-])cc3)c3ccccc32)cc1	60	.	.	.	153	.	.	.
O=C(Nc1cccc(-c2cccc(F)c2)c1)C1CCN(C2CCC2)CC1	.	/	.	/	146	.	.	.
COc1cccc(NC(=O)CSc2nc3c(sc4ccccc43)c(=O)n2CCN(C)C)c1	.	.	.	.	147	.	.	.
CN(C)c1cccc(C(=O)NNC(=O)CSc2ccccc2)c1	.	/	.	/	.	/	/	/
CN(C)CCCNC(=O)c1ccccn1	.	.	.	.	.	/	/	/
O=C(NC1CCC1)C1CCC(=O)N(Cc2ccccc2F)C1 (centres undefined)	.	/	.	/	.	/	/	/
c1ccc(-n2nnc(-c3cccnc3)n2)cc1	.	.	.	.	.	/	/	/
C/C=C/C1=CC(=O)C[C@H](c2ccc3c(c2)OCO3)C1	/	/	/	.	/	/	/	/
O=C(NCc1cccs1)c1cc(-c2ccc(O)cc2)on1	.	/	46[inhibitor]	.	.	.	.	.
O=C(N=Nc1c(O)[nH]c2ccccc12)c1cccs1	.	.	.	.	.	/	/	/
COc1ccc(CNC(=O)/C(C#N)=C2\N=C(NC(=O)c3cccs3)c3ccccc32)cc1	.	.	74.0[inhibitor]	/	.	.	.	.
Cc1cc(C)c(/C([O-])=C(/C(=S)Nc2ccc(SC(F)F)cc2)[n+]2ccccc2)cc1C	.	.	.	.	.	/	/	/
Cc1ccc(NC(=S)NNC(=O)c2ccc(N3CCOCC3)c([N+](=O)[O-])c2)cc1Cl	.	.	.	.	.	/	/	/

Source: PubChem
